Laboratory results from PubChem BioAssay AID504700 (The Scripps Research Institute Molecular Screening Center, 2011).
Among all 340,000 compounds or so, about 270 (0.079%) were called active. Only a selection was taken, and actives are over-represented in it overall. Values without a mark were called inactive.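 The calls were made as follows: active = activation above a cutoff set at the mean over all compounds plus 3 SD (cut at about 18% in these data); inactive = the rest.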 Where a SMILES comes first, the peptide text is derived from it.

The compounds below were run against cAMP-dependent protein kinase catalytic subunit beta (Homo sapiens) + cAMP-dependent protein kinase type II-beta regulatory subunit (Homo sapiens) (UniProt P22694+P31323) (assay: activators of PKA-R2B holoenzyme, primary screen, biochemical, fluorescence polarization, Cy5-IP20, human (AID 504700;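 also: higher means more holoenzyme dissociation and a rise in polarization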)). Settings: PKA-R2B holoenzyme dissociation, at 11.4 µM, hits give high values, 0% DMSO only, 100% 113 µM cGMP, R2B truncated from residue 108, S112A mutant.
cAMP-dependent protein kinase catalytic subunit beta (Homo sapiens) + cAMP-dependent protein kinase type II-beta regulatory subunit (Homo sapiens), sequence (P31323 whole entry, looked up, other chains not shown, the tested form may be a part): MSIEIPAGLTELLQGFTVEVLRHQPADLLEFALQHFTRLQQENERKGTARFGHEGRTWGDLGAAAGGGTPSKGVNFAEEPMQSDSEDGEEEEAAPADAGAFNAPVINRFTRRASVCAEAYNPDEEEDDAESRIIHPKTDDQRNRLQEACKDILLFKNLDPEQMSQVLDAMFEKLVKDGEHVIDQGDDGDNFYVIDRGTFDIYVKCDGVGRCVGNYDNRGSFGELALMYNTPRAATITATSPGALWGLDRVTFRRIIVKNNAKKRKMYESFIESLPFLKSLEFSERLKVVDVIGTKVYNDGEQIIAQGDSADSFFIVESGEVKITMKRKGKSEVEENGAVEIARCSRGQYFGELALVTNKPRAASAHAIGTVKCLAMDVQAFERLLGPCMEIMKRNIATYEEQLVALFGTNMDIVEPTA

Row | Compound | activation
1 | C[C@H]1NS(=O)(=O)c2cc(Cl)ccc2O[C@@H]1c1ccccc1 | -0.08%
2 | O=C(C1CCCO1)N1CCN(C(=O)C23CC4CC(CC(C4)C2)C3)CC1 (stereo unspecified) | 7.92%
3 | C[C@@H]1CN([C@H](C)CO)C(=O)c2cc(-c3ccc(F)cc3)cnc2O[C@H]1CN(C)C(=O)c1ccc(F)cc1 | -10.7%
4 | COc1ccc(NC(=O)CN(C)C(=O)c2cc(C)oc2C)cc1 | 7.31%
5 | CCCC(=O)Nc1ncnc2c1ncn2[C@@H]1O[C@@H]2OP(=O)(O)OC[C@H]2[C@H]1OC(=O)CCC | 42.6% (active)
6 | C=CCOc1cccc(C2C(C(=O)c3ccc(C)o3)=C(O)C(=O)N2CCN2CCOCC2)c1 (stereo unspecified) | 2.21%
7 | Cc1ccccc1-c1ccc2c(c1)O[C@@H](CN(C)Cc1ccc(C(=O)O)cc1)[C@@H](C)CN([C@H](C)CO)S2(=O)=O | 1.68%
8 | Cc1csc(=O)n1CCC(=O)OCC(=O)Nc1ccc(N2CCOCC2)cc1 | -13.7%
9 | C[C@@H]1CN([C@@H](C)CO)C(=O)c2cc(Br)cnc2O[C@H]1CN(C)Cc1ccc(-c2ccccc2)cc1 | 1.42%
10 | O=C1OCCC1=COCCCCOC=C1CCOC1=O | 3.03%
11 | CC(C)CCOc1ccc(C(=O)Nc2cc(S(=O)(=O)N3CCOCC3)ccc2N2CCOCC2)cc1 | -1.72%
12 | COCOCCn1cc(CN2CCS(=O)(=O)N(Cc3ccc(-c4ccc(OC)cc4)cc3)C(CC(C)C)C2=O)nn1 (stereo unspecified) | -14.1%
13 | C/C(COc1ccccc1)=N\NC(=O)c1nnn(-c2nonc2N)c1-c1ccc(C)cc1 | -17.1%
14 | CC1CCN(c2ccc3c(c2)S(=O)(=O)c2cc(C(=O)O)ccc2C3=O)CC1 | -8.29%
15 | Cc1noc(C)c1NC(=O)N(C)C[C@@H]1Oc2cc(Br)ccc2S(=O)(=O)N([C@@H](C)CO)C[C@H]1C | -6.5%
16 | N#CCSc1ccccc1NC(=O)CN1C(=O)NC(CCc2ccccc2)C1=O (stereo unspecified) | 0.61%
17 | C=CCn1nc(C(=O)OCC)cc1-c1sc(NC(=O)c2ccccc2)nc1C | 4.98%
18 | CCOc1ccc(NS(=O)(=O)c2ccc(C(=O)NCC3CCCO3)cc2)cc1 (stereo unspecified) | -2.2%
19 | Cc1ccc(S(=O)(=O)N2C[C@H]3n4c(=O)ccc(=O)n4C[C@H](OC(=O)NC4CCCC4)[C@@]3(O)C2)cc1 | 8.63%
20 | C[C@@H]1CN([C@@H](C)CO)C(=O)CCCn2nncc2CO[C@@H]1CN(C)S(=O)(=O)c1ccc(-c2ccccc2)cc1 | 8.61%
21 | COc1cc(C(=O)N2CCOC23CCN(Cc2ccccc2)CC3)cc(OC)c1OC | 5.01%
22 | O=S(=O)(NCCNS(=O)(=O)c1ccccc1)c1ccccc1 | 21.6% (active)
23 | CSc1ncccc1C(=O)N1CCCC(Nc2ccc(F)c(F)c2)C1 (stereo unspecified) | -3.17%
24 | Cc1cc(C)c2cc(C#N)c(N3CCNCC3)nc2c1 | 5.23%
25 | CC1=C(C(=O)N2CCOCC2)CC(CC(=O)NCC2CCCCC2)C(=O)N1Cc1ccc(F)cc1 (stereo unspecified) | -0.55%
26 | O=C(CNC(=O)c1ccccc1)NCC(=O)OCC(=O)c1ccccc1 (HELM PEPTIDE1{[O=C(c1ccccc1)[*:2]].G.G.[O=C(CO[*:1])c1ccccc1]}$$$$V2.0) | 22.6% (active)

Row | Compound | activation
27 | CCC(C)(C)NC(=O)CN(C(=O)CCC(=O)Nc1nccs1)c1ccc2c(c1)OCO2 | 6.11%
28 | CNC(=O)C[C@H]1C(=O)N(Cc2ccccc2)C[C@@H]1CSC | -9.1%
29 | O=C(CC(CC(=O)c1ccccc1)c1ccco1)c1ccccc1 | -2.04%
30 | O=C(COC(=O)Cc1ccc(Cl)cc1Cl)NCc1ccco1 | -1.41%
31 | C[C@@H]1CN([C@H](C)CO)C(=O)CCCn2nncc2CO[C@@H]1CN(C)C(=O)OCc1ccccc1 | -4.31%
32 | Cc1cc(/C=C2/SC(=O)N(CC(=O)N3CCCC3)C2=O)c(C)n1C | 2.6%
33 | Cc1ccccc1NC(=O)Cc1nc(COC(=O)C(C)(C)Oc2ccc(Cl)cc2)cs1 | 3.15%
34 | COc1cc2nnn(-c3ccncc3)c2cc1OC | 5.36%
35 | CC(C)C1CCN(C(=O)C2CCC(=O)N(C3CCCCCC3)C2)CC1 (stereo unspecified) | -0.9%
36 | O=C(CNC(=O)c1ccccc1)NCC(=O)OCc1ccc(Cl)cc1 | -2.62%
37 | CC1=C(C(=O)N2CCOCC2)CC(CC(=O)NCc2ccco2)C(=O)N1Cc1ccc(F)cc1 (stereo unspecified) | -2.68%
38 | COC(=O)[C@H]1C[C@H](OC(=O)NCc2ccccc2)[C@@]2(O)CN(S(=O)(=O)c3ccc(C)cc3)CC2[C@H]1C(=O)OC (stereo partly specified) | 1.85%
39 | Cc1c(NC(=O)COC(=O)/C=C/c2cccc(F)c2)c(=O)n(-c2ccccc2)n1C | -14.1%
40 | CCOc1cc(/C=N/NC(=O)c2ccncc2)cc(Br)c1O | -1.34%
41 | COc1ccc(CN2C(=O)C(CC(=O)NCCN3CCOCC3)CC(C(=O)N(C(C)C)C(C)C)=C2C)cc1 (stereo unspecified) | -6%
42 | CCCCN1C[C@H](c2ccc(Br)cc2)[C@@H](CC(=O)Nc2ccc(Br)cc2)C1=O | 2.46%
43 | NC(=O)C1CCN(C(=O)c2ccc(C(F)(F)F)cc2)CC1 | -0.72%
44 | CCN(CC)CCN(C(=O)c1ccc2c(c1)CCCC2)c1nc2c(OC)cccc2s1 | -1.68%
45 | N#CC1(Nc2ccc3c4c(cccc24)CC3)CCCCC1 | -2.43%
46 | O=C(c1ccc(CS(=O)Cc2ccccc2Cl)o1)N1CCN(c2ccccc2)CC1 (stereo unspecified) | 2.13%
47 | COc1ccc(C/C(C)=N/NC(=O)c2ccncc2)cc1 | 18.7% (active)
48 | CC(C)(C)c1ccc(C(=O)N2CCC(C(=O)N3CCCCC3)CC2)cc1 | 19.2% (active)
49 | CC(C)[C@H](NC(=O)c1ccccc1F)C(=O)Nc1cccc(S(=O)(=O)N2CCOCC2)c1 | 4.82%
50 | COc1cccc(Nc2nnc(SCC(=O)N3CC(=O)Nc4ccccc43)s2)c1 | -4.91%
51 | C[C@H]1CN([C@@H](C)CO)C(=O)CCCn2cc(nn2)CO[C@@H]1CN(C)S(=O)(=O)c1ccc(-c2ccccc2)cc1 | -2.02%
